Source: PubChem BioAssay (Tox21)
Inconclusive results are not listed. Calls of active or inactive are those of the source. Unless noted, calls follow the shape of the dose curve; as a rule, active = well fitted curve in the direction sought with a large enough effect in the repeat runs; inconclusive = weak or mixed curves; inactive = no such curve, though single readings can be large; an effect the other way counts as inactive or inconclusive.

Legend:
[1] = qHTS assay to identify small molecule agonists of the peroxisome proliferator-activated receptor delta (PPARd) signaling pathway - cell viability counter screen (AID 743211); also: nearly all actives have a fitted effect of over 55% in size
Outline: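 PPARd-bla HEK293H cells (3000/well) were pre-incubated 5 h at 37 C, then exposed to compound for 17 h at 37 C. After 2 h with LiveBLAzer substrate, CellTiter-Glo was added to the same wells; luminescence read after 30 min at room temperature.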

[2] = target: Peroxisome proliferator-activated receptor delta (Homo sapiens) (UniProt Q03181); assay: qHTS assay to identify small molecule agonists of the peroxisome proliferator-activated receptor delta (PPARd) signaling pathway (AID 743212; calls by dose curve)
Outline: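 HEK293H UAS-bla reporter cells, human PPARd system; compounds delivered in DMSO after 5 h plating, then at 37 C. Beta-lactamase FRET read, 2 h RT substrate step.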

[3] = qHTS assay to identify small molecule agonists of the farnesoid-X-receptor (FXR) signaling pathway - cell viability counter screen (AID 743218); also: nearly all actives have a fitted effect of over 45% in size
Outline: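 Parallel cytotoxicity test: compound-treated (16 h, 37 C) HEK 293T FXR-bla reporter cells were lysed with CellTiter-Glo and luminescence recorded.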

[4] = qHTS assay to identify small molecule antagonists of the farnesoid-X-receptor (FXR) signaling pathway - cell viability counter screen (AID 743221; active = well fitted cell-killing curve with a large enough effect in the repeat runs, not every such curve was filed as active; also: nearly all actives have a fitted effect of over 50% in size)
Outline: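 GeneBLAzer FXR-UAS-bla HEK 293T cells, compound plus chenodeoxycholic acid (50 uM final), 16 h at 37 C. CellTiter-Glo added to the same wells after the beta-lactamase read; luminescence read after 30 min at room temperature as viability.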

[5] = target: Vitamin D3 receptor (Homo sapiens) (UniProt P11473); assay: qHTS assay to identify small molecule agonists of the vitamin D receptor (VDR) signaling pathway (AID 743222; calls by dose curve)
Outline: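 In VDR-bla cells, compound-induced beta-lactamase expression is quantified by FRET substrate fluorescence. Treatment lasts 16 h at 37C; substrate develops 2 h at room temperature.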

[6] = target: Vitamin D3 receptor (Homo sapiens) (UniProt P11473); assay: qHTS assay to identify small molecule antagonists of the vitamin D receptor (VDR) signaling pathway (AID 743223; active = well fitted inhibition curve with a large enough effect in the signal ratio in the repeat runs, not every such curve was filed as active; the % refers to the signal ratio)
Outline: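 VDR-bla cells were treated with compound plus 3 nM final 1alpha,25-dihydroxyvitamin D3 for 16 h at 37C. Beta-lactamase reporter read by B/G FRET substrate fluorescence after 2 h at room temperature. qHTS format.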

[7] = qHTS assay to identify small molecule agonists of the vitamin D receptor (VDR) signaling pathway - cell viability counter screen (AID 743224); also: series mostly up to about 63 µM; nearly all actives have a fitted effect of over 50% in size
Outline: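 Plated VDR-bla cells (4 h, 37C) received compound, incubated 16 h, then LiveBLAzer substrate 2 h RT; CellTiter-Glo added afterwards, luminescence read at 30 min.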

[8] = qHTS assay to identify small molecule antagonists of the vitamin D receptor (VDR) signaling pathway - cell viability counter screen (AID 743225); also: nearly all actives have a fitted effect of over 50% in size
Outline: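 VDR-UAS-bla HEK 293T cells were plated and incubated 4 h at 37C, then dosed with compound plus 3 nM (final) 1-alpha,25-dihydroxyvitamin D3 for 16 h. After the 2 h beta-lactamase read, viability in the same wells was read as CellTiter-Glo luminescence after 30 min at room temperature.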

[9] = qHTS assay to identify small molecule agonists of the NFkB signaling pathway (AID 1159509; active = well fitted curve in the direction sought with a large enough effect in the signal ratio in the repeat runs, not every such curve was filed as active; the % refers to the signal ratio; also: series mostly up to about 61 µM)
Outline: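 NFkB-bla ME-180 cells with a beta-lactamase reporter under an NF-kB response element were plated overnight, treated with compounds in DMSO for 5 hr at 37 C, then loaded with FRET substrate for 1.5 hr at room temperature.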

[10] = qHTS assay to identify small molecule agonists of the NFkB signaling pathway - cell viability counter screen (AID 1159515; calls by dose curve; also: series mostly up to about 61 µM; nearly all actives have a fitted effect of over 55% in size)
Outline: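 Using the same wells as the NFkB reporter read, ME-180 NFkB-bla cells given compounds for 5 hr were assessed for viability via CellTiter-Glo, with luminescence taken after a 30 min room-temperature incubation.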

[11] = qHTS assay to identify small molecule agonists of the endoplasmic reticulum stress response signaling pathway (AID 1159516; active = well fitted activation curve with a large enough effect in the signal ratio in the repeat runs, not every such curve was filed as active; the % refers to the signal ratio)
Outline: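 An ESRE-bla HeLa cell assay: compounds were pin-transferred from DMSO onto overnight-plated cells and left 5 hr at 37 C. Substrate was then loaded for 2 hr at room temperature before reading fluorescence at 460 nm and 530 nm.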

[12] = qHTS assay to identify small molecule agonists of the endoplasmic reticulum stress response signaling pathway - cell viability counter screen (AID 1159517; calls by dose curve;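 also: HeLa cells carrying an ER stress response element beta-lactamase reporter; series mostly up to about 61 µM; nearly all actives have a fitted effect of over 50% in size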)
Outline: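 Cells, HeLa ESRE-bla; density, 1,500/well; dosing, 5 hr at 37 C, 5% CO2; readout, CellTiter-Glo luminescence after 30 min RT.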

[13] = qHTS assay to identify small molecule antagonists of the retinoid-related orphan receptor gamma (ROR-gamma) signaling pathway - cell viability counter screen (AID 1159520); also: nearly all actives have a fitted effect of over 50% in size
Outline: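 Cytotoxicity was read from cellular ATP (CellTiter-Glo luminescence) after 16 hr at 37 C with 1 uM doxycycline induction. The inducer was added 2 hr after compound transfer to Tet-on ROR gamma CHO cells.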

[14] = target: Nuclear receptor ROR-gamma (Homo sapiens) (UniProt P51449); assay: qHTS assay to identify small molecule antagonists of the retinoid-related orphan receptor gamma (ROR-gamma) signaling pathway (AID 1159521)
Outline: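 Tet-on ROR-gamma CHO cells with ROR response element-luciferase reporter; compounds added 2 hr before 1 uM doxycycline induction, then 16 hr at 37 C. Antagonism scored as decreased ONE-Glo luminescence.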

[15] = qHTS assay to identify small molecule agonists of the AP-1 signaling pathway - cell viability counter screen (AID 1159525; calls by dose curve; also: nearly all actives have a fitted effect of over 55% in size)
Outline: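 Luminescent ATP readout (Cell Titer Glo, 30 min RT), normalised to DMSO and tetra n-octyl ammonium bromide controls. Cells were ME-180 AP-1-bla in 0.5% dialyzed FBS Opti-MEM, with a 5 h, 37 °C compound exposure.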

[16] = qHTS assay to identify small molecule agonists of the AP-1 signaling pathway (AID 1159526; calls by dose curve)
[17] = qHTS assay to identify small molecule antagonists of the peroxisome proliferator-activated receptor delta (PPARd) signaling pathway - cell viability counter screen (AID 743213); also: nearly all actives have a fitted effect of over 50% in size
Outline: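 Agonist-stimulated (L165041, 300 nM final) HEK293H PPARd UAS-bla cells are exposed to compounds for 17 h at 37 C, and ATP-based luminescence (CellTiter-Glo) from the same wells reports cytotoxicity.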

[18] = target: Peroxisome proliferator-activated receptor delta (Homo sapiens) (UniProt Q03181); assay: qHTS assay to identify small molecule antagonists of the peroxisome proliferator-activated receptor delta (PPARd) signaling pathway (AID 743215; active = well fitted inhibition curve with a large enough effect in the signal ratio in the repeat runs, not every such curve was filed as active; the % refers to the signal ratio; also: series mostly up to about 62 µM)
Outline: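 HEK293H UAS-bla, PPARd; agonist L165041 300 nM final with cpd in DMSO; 37 C 17 h; FRET substrate, RT 2 h; fluorescence intensity.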

[19] = target: Bile acid receptor (Homo sapiens) (UniProt Q96RI1); assay: qHTS assay to identify small molecule antagonists of the farnesoid-X-receptor (FXR) signaling pathway (AID 743217; active = well fitted inhibition curve with a large enough effect in the signal ratio in the repeat runs, not every such curve was filed as active; the % refers to the signal ratio)
Outline: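 GeneBLAzer FXR-UAS-bla HEK 293T, CDCA-stimulated (50 uM final). Compound treatment 16 h, 37 °C. Detection: beta-lactamase cleavage of B/G FRET substrate, fluorescence.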

[20] = target: Bile acid receptor (Homo sapiens) (UniProt Q96RI1); assay: qHTS assay to identify small molecule agonists of the farnesoid-X-receptor (FXR) signaling pathway (AID 743220; active = well fitted activation curve with a large enough effect in the signal ratio in the repeat runs, not every such curve was filed as active; the % refers to the signal ratio)
Outline: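 Beta-lactamase reporter under UAS control in GeneBLAzer FXR HEK 293T cells (5000/well) measured with LiveBLAzer FRET substrate after 2 h at room temperature. Compound exposure lasted 16 h at 37C.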

Measured: Potency

Vitamin D3 receptor (Homo sapiens), sequence (P11473 whole entry, looked up): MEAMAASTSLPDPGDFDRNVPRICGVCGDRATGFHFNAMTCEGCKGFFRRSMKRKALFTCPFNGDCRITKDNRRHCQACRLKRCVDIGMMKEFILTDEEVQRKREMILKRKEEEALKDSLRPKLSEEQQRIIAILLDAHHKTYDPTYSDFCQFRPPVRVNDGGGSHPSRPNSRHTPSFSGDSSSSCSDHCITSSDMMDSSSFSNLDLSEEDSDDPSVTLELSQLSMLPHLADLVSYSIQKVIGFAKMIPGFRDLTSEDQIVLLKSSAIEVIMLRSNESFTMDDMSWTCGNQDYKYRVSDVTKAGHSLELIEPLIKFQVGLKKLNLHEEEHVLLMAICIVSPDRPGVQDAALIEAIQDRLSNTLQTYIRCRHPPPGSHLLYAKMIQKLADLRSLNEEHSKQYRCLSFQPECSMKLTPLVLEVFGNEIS
Bile acid receptor (Homo sapiens), sequence (Q96RI1 whole entry, looked up): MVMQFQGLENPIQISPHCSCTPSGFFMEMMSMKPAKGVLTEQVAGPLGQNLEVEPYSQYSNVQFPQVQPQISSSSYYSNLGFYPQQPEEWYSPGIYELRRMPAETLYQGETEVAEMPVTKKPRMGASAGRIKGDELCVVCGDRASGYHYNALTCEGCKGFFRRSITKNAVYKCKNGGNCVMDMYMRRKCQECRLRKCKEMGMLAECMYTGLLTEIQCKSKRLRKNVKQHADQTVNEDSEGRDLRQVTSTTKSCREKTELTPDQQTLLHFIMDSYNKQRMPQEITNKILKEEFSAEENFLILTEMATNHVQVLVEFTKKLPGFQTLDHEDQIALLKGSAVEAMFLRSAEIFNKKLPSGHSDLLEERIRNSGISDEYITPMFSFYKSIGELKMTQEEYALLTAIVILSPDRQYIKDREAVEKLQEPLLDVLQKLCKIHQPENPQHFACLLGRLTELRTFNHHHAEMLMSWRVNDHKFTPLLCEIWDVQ
Peroxisome proliferator-activated receptor delta (Homo sapiens), sequence (Q03181 whole entry, looked up): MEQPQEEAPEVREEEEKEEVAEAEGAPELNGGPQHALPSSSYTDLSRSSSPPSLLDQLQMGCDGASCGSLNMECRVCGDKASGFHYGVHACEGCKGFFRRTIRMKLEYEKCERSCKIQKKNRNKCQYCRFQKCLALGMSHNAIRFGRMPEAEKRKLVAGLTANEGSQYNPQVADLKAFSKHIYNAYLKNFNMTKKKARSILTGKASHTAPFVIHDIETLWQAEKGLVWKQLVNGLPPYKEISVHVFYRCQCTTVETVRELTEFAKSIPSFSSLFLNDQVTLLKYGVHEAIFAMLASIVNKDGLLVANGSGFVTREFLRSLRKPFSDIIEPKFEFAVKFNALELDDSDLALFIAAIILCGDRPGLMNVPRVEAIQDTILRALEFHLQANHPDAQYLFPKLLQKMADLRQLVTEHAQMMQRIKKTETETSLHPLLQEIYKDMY

CC(C)CCCC(C)(C)O
inactive: [1] | [2] | [3] | [4] | [5] | [6] | [7] | [8] | [9] | [10] | [11] | [12] | [13] | [14] | [15] | [16]

CC1(CO)CN(c2ccccc2)NC1=O (stereo unspecified)
inactive: [1] | [17] | [5] | [6] | [9] | [10] | [11] | [12] | [13] | [14] | [15] | [16]

C[C@@H](Oc1ccc(CNC(=O)c2cccnc2Oc2ccc3c(c2)OCO3)c(F)c1)C(=O)O
inactive: [1] | [2] | [17] | [18] | [19] | [3] | [20] | [4] | [5] | [6] | [7] | [8] | [9] | [10] | [11] | [12] | [13] | [14] | [16]

Cc1ccc(C=O)cc1C
inactive: [1] | [17] | [19] | [3] | [20] | [4] | [5] | [6] | [7] | [9] | [10] | [11] | [12] | [13] | [14] | [15] | [16]

O=C(NCC(O)CO)c1c(I)c(C(=O)NCC(O)CO)c(I)c(N(CCO)C(=O)CO)c1I (stereo unspecified)
inactive: [1] | [17] | [19] | [20] | [4] | [5] | [7] | [8] | [9] | [10] | [11] | [12] | [13] | [14] | [15] | [16]

Nc1ncnc(Nc2ccccc2)n1
inactive: [1] | [2] | [17] | [18] | [3] | [4] | [5] | [6] | [7] | [9] | [10] | [11] | [12] | [13] | [14] | [16]

CC(=O)OC(C)OC(=O)C(C)c1ccc(-c2ccccc2)c(F)c1 (stereo unspecified)
inactive: [1] | [20] | [4] | [5] | [7] | [9] | [10] | [11] | [12] | [13] | [14] | [15] | [16]

C=C1CC/C=C(\C)CC[C@@H]2[C@@H]1CC2(C)C
inactive: [1] | [19] | [3] | [20] | [4] | [5] | [6] | [7] | [8] | [9] | [10] | [11] | [12] | [13] | [14] | [15] | [16]
